Bioassay records deposited in PubChem BioAssay by several laboratories.
An excerpt weighted towards active compounds, which were near 22% of everything screened.
CYP2C19 inhib = blocks human cytochrome P450 2C19; CYP2C19 Supersomes, luciferin-H EGE luminescence, 30 min; inhibition, % at 5 µM; 21% of 96,000 active;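 active = CYP2C19 inhibition above a set limit at 5 µM in the primary screen, cut at about 50% in these data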;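 also: plate controls were negative control wells for no effect and 2.5 mM tranylcypromine positive control for full effect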
Target sequence (P33261 whole entry, looked up): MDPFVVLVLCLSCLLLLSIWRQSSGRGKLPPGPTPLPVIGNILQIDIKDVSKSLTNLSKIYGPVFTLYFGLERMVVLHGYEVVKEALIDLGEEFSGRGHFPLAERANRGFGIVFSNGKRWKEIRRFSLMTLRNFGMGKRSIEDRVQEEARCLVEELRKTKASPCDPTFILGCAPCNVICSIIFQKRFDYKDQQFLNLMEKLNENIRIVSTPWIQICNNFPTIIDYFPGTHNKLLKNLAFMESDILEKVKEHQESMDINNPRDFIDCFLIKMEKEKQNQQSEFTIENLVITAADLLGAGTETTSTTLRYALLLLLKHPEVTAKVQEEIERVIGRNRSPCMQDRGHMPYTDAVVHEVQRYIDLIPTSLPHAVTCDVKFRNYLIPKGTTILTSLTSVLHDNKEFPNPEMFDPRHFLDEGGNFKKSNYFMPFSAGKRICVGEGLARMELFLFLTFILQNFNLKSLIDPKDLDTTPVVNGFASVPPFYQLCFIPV
CYP2C19 act = cytochrome P450 2C19 (human) activation; recombinant CYP2C19, luciferin-H EGE luminescence; active compounds read high; 0 = fully inhibited enzyme, 1 = untreated enzyme; activation factor at 5 µM; 96,000 tested, under 10 active; AID 1025;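 active = activation factor of at least 2 at 5 µM in the primary screen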;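 also: 0 = wells with 2.5 mM tranylcypromine and 1 = vehicle-only wells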
E-sel TNF inh = TNF alpha driven E-selectin expression inhibition; inhibition, % at 2 µM; HUVEC TNFa-induced E-selectin immunofluorescence, high content; 0.71% of 120,000 active;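 active = inhibition above the batch mean plus 3 SD, and confirmed as a hit on visual image review, cut at about 43% in these data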;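 also: 0% = TNF-stimulated DMSO wells and 100% = unstimulated control wells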
CYP2C9 activ = CYP2C9 (human) activation; recombinant CYP2C9, luciferin-H conversion, luminescence; active compounds read high; factor 1 = untreated enzyme, 0 = blocked; P11712; 1.4% of 96,000 active; AID 1024; activation factor at 5 µM;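 active = activation factor of 2 or more for CYP2C9 at a 5 µM dose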;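 also: 0 = sulfaphenazole-blocked wells and 1 = vehicle-only wells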
CYP2C9 inh = human CYP2C9 inhibition; P11712; CYP2C9 Supersomes, luciferin-H conversion, luminescence; inhibition, % at 5 µM; 20% of 96,000 active;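 active = blocking of liver enzyme CYP2C9 beyond about 50% at 5 µM, limit read from the data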
cytoskel mod = cytoskeleton assembly modification. inhibition, % at 2 µM. HUVEC TNFa F-actin phalloidin imaging, high content. 0.18% of 91,000 active;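 active = inhibition above the batch mean plus 3 SD and confirmed as a hit by visual image inspection, cut at about 30% in these data, passing the limit was not always enough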
Starred values were filed as active, the others as inactive; x = no result shown.

SMILES	CYP2C19 inhib	CYP2C19 act	E-sel TNF inh	CYP2C9 activ	CYP2C9 inh	cytoskel mod
COc1ccc(Cn2ccc(=O)c(Cc3c(Cl)cccc3Cl)c2C)cc1	76.8*	0.2	x	1.1	-8.3	13.1
COc1cccc(-c2[nH]nc3c2C(c2ccoc2)C(C#N)=C(N)O3)c1 (stereo not given)	86.9*	0.1	22.5	0.5	49.8	-11.2
COc1ccc(C(=O)Nc2ccc(Cl)cc2C(=O)NCc2ccco2)cc1	x	x	-18.6	x	x	-25.7
Cn1nc(C(F)(F)F)c(C#N)c1N1CCN(c2cccc(C(F)(F)F)c2)CC1	14.9	0.9	x	0.8	17.3	-5.8
Brc1ccc2[nH]c3c(N4CCc5ccccc5C4)ncnc3c2c1	5.9	0.9	8.0	0.1	92.3*	11.6
CCCn1c(SCCN2C(=O)c3ccccc3C2=O)n[nH]c1=O	35.2	0.6	11.7	0.6	40.0	-4.8
CC(C)OC(=O)CSc1nnc(SCc2cccc3ccccc23)s1	70.7*	0.3	12.2	0.8	18.5	-8.2
CCOC(=O)c1cccc(NC(=O)CCS(=O)(=O)c2cccc3nsnc23)c1	77.4*	0.2	-54.5	0.3	72.4*	x
Cn1c(C(=O)N2CCN(Cc3ccc4c(c3)OCO4)CC2)cc2c(=O)n(C)c3ccccc3c21	6.2	0.9	-1.3	0.9	12.4	-3.7
Cc1cc(SCC(=O)c2ccccc2)nc(C)n1	67.4*	0.3	18.7	0.8	22.2	9.5
Cc1cccc(-n2ccnc2SCC(=O)Nc2nccs2)c1	59.9*	0.4	-6.3	0.5	49.0	14.9
Cc1cc(C(=O)Nc2nc(C)c(C(=O)N(C)C)s2)ccc1[N+](=O)[O-]	x	x	9.9	x	x	x
O=C1c2ccccc2NC2CCCCC12 (stereo not given)	1.3	1	-49.8	5.1*	-410.6	-4.6
COc1ccc(Oc2coc3cc(OC(=O)N4CCOCC4)ccc3c2=O)cc1	-15.0	1.1	-13.0	1.2	-15.5	2.6
Cc1cccc(CN(CC(=O)N/N=C/c2cccs2)S(=O)(=O)c2ccc(Cl)cc2)c1	74.4*	0.3	-1.2	0.3	69.9*	7.2
Cc1ccc(N(C(=O)Nc2ccccc2)C2=NCC(C)S2)cc1 (stereo not given)	71.1*	0.3	-8.6	0.1	85.5*	22.5
COc1ccc(-c2nc(NC(=O)CSc3nnc4ccccn34)ns2)cc1	4.6	1	0.3	0.8	15.5	-34.0
Cc1cc(C)nc(NS(=O)(=O)c2ccc(NC(=O)NC3CCCCC3)cc2)n1	9.5	0.9	-6.8	0.8	22.1	-13.7
CCC(C)(C)n1nnnc1C(c1cc2cccc(C)c2[nH]c1=O)N1CCN(C(=O)c2ccco2)CC1 (stereo not given)	26.8	0.7	7.5	0.7	30.3	28.0
O=C(NCCc1ccc(Cl)cc1)C1CCC(=O)N1C1CCCC1 (stereo not given)	26.2	0.7	24.1	2.3*	-134.0	7.1
COc1ccc(N(C(=O)c2ccc(S(=O)(=O)N3CCOCC3)cc2)C2C=CS(=O)(=O)C2)cc1 (stereo not given)	4.6	1	0.8	1	-4.1	33.8
Cc1ccc(/C=N\Nc2cn[nH]c(=O)c2Cl)cc1	-2.1	1	16.5	1	-2.6	-23.2
Cc1sc2nc3c(C(=O)N4CCN(c5ccccn5)CC4)cccn3c(=O)c2c1C	8.6	0.9	16.3	0.7	28.8	3.9
O=C(Nc1ccccc1C(=O)N1CCCC1)c1cccc(S(=O)(=O)N2CCCCC2)c1	-2.2	1	-4.6	0.8	17.8	0.0
CC(C(=O)Nc1ccc2c(c1)OCO2)N(c1ccc(Cl)cc1)S(C)(=O)=O (stereo not given)	98.2*	0	-13.9	0.1	93.4*	-4.7
SMILES	CYP2C19 inhib	CYP2C19 act	E-sel TNF inh	CYP2C9 activ	CYP2C9 inh	cytoskel mod
Cc1oc2cc(O)ccc2c(=O)c1Oc1ccccc1	27.4	0.7	x	2*	-100.1	32.9
COc1ccc(S(=O)(=O)Nc2cccc(NC(C)=O)c2)cc1	95.3*	0	-16.0	0.7	29.5	-1.0
Cc1cc(C)c2c(c1)/C(=N/NC(=S)Nc1ccc(F)cc1)CCC2	-9.0	1.1	-21.4	1.3	-26.6	-6.0
O=C1c2ccccc2C(Nc2ccc(Cl)cn2)N1Cc1ccccc1 (stereo not given)	81.3*	0.2	7.7	0.3	70.3*	8.9
CCN(c1ccccc1)S(=O)(=O)c1ccc(NC(=S)NC(=O)c2ccc(Br)o2)cc1	22.9	0.8	10.8	0.3	66.8*	-25.8
O=C(Cc1csc(Nc2nc(=S)[nH]c3ccccc23)n1)NCc1ccccc1Cl	34.8	0.7	x	0.2	82.6*	-5.9
O=S(=O)(NCCc1csc(-c2ccccc2)n1)c1ccc2c(c1)OCCO2	89.2*	0.1	-42.2	0.9	14.4	-12.6
COc1ccc(NC(=O)CCC2CCCC2)cc1OC	94.9*	0.1	-8.3	0.7	28.1	-13.4
CCn1cc(CN2CCN(Cc3cccc(OC)c3)C(CCO)C2)c(C)n1 (stereo not given)	x	x	-19.5	x	x	x
O=C(O)c1ccc(NC(CSCc2ccc(F)cc2)C(=O)O)c([N+](=O)[O-])c1 (stereo not given)	-13.6	1.1	28.1	0.1	90.4*	0.2
CCC(C)(C)n1nnnc1C(c1ccncc1)N1CCC(Cc2ccccc2)CC1 (stereo not given)	89.8*	0.1	4.3	0.1	90.7*	-22.6
Cc1[nH]cnc1CSCc1ccc(Cl)cc1	x	x	2.1	x	x	x
CCn1cc(C(=O)NCC2CCCO2)c(=O)c2cc(S(=O)(=O)N3CCCCCC3)ccc21 (stereo not given)	18.5	0.8	1.0	0.4	56.6*	21.4
COc1ccc(NS(=O)(=O)c2cccc(-c3nnc(-c4ccccc4)o3)c2)cc1	x	x	-5.6	x	x	4.7
CCOc1ccccc1-n1c(SCC(N)=O)nnc1-c1ccccc1	35.9	0.6	x	0.7	27.3	42.9
OCCCN1CCN(CCOc2ccccc2-c2ccccc2)CC1	x	x	-5.2	x	x	x
COC(=O)C(C)Oc1ccc2c3c(c(=O)oc2c1)CCCCC3 (stereo not given)	74.9*	0.3	-4.4	0.2	81.9*	2.9
Cc1nc(CC(=O)N2CCN(c3cccc(C)c3C)CC2)cs1	84.4*	0.2	x	1.3	-29.6	-11.1
CCOC(=O)c1c(-c2ccccc2Cl)cn2ccccc12	73.1*	0.3	4.2	0.2	78.3*	-5.9
CC(C)(C)C1C/C(=C/c2ccccn2)C(=O)/C(=C/c2ccccn2)C1 (stereo not given)	x	x	99.9*	x	x	x
O=C(NCCCCCNC(=O)c1ccco1)c1ccco1	-1.7	1	x	0.9	9.7	25.7
Cn1c(=O)oc2cc(S(=O)(=O)NCc3ccncc3)ccc21	97.8*	0	-18.1	0.2	80.9*	x
O=c1c2ccccc2[nH]c(=S)n1CCCN1CCN(C2CCCCC2)CC1	17.9	0.8	25.3	1.1	-11.8	3.8
O=C(CCSc1ccccc1)N1CCOCC1	36.6	0.6	12.8	1.1	-13.3	4.1
CCC(=O)c1ccc(OCC(O)Cn2c(C)nc3ccccc32)cc1 (stereo not given)	72.1*	0.3	25.4	0.5	50.5*	8.0
